# High-throughput results deposited in PubChem by National Center for Advancing Translational Sciences (NCATS).
# Hits are enriched below; roughly 11% of the tested compounds scored in any of these assays.
# ALDH1A1 inh: qHTS Assay for Inhibitors of Aldehyde Dehydrogenase 1 (ALDH1A1). Purified ALDH1A1, NADH fluorescence, propionaldehyde substrate. Potency, µM (doses to about 75.3 µM), for the others: top-dose activity, negative = inhibition, hits mostly inhibitors. actives 7.3% (n = 220,000). AID 1030, 2008;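 also: potency is read from the fitted curve at half-maximal effect; plate controls were no enzyme wells and a reference inhibitor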
# Target sequence (P00352 whole entry, looked up): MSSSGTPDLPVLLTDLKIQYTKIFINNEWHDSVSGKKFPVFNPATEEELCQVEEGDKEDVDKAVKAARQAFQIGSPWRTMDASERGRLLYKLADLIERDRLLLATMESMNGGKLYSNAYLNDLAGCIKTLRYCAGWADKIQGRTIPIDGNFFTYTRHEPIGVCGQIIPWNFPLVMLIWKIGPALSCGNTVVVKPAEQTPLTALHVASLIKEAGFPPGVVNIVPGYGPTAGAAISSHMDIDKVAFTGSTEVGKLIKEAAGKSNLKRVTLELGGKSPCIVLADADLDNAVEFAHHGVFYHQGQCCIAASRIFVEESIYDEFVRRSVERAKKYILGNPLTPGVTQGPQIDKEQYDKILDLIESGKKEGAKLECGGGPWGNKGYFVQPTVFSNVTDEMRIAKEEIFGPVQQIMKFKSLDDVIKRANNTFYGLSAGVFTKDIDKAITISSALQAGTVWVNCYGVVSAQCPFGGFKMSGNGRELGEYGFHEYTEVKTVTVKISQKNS
# PNC inhibitor: High Content Assay for Compounds that inhibit the Assembly of the Perinucleolar Compartment | PC3M PTB-GFP, PNC prevalence imaging, 16 h; stronger effect = lower value | activity change (PNC), negative = inhibition, % at 10 µM | actives 3.1% (n = 140,000) | AID 2417, 2010;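 active = readout at or below -70, meaning at least 70% loss of cells showing the perinucleolar compartment, a nuclear body marking cancer cells; inconclusive = readout between -30 and a set limit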;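 also: plate controls were DMSO wells for no effect and camptothecin positive control wells for full effect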
#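 PC3M cells stably expressing PTB-GFP, 750–1000 cells/well, treated 16 h at 37 °C with compound (23 nl of library stock), in duplicate. After paraformaldehyde fixation and Hoechst stain, imaged at 20x; PNC prevalence scored by image analysis.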
# JMJD2E inh: qHTS Assay for Inhibitors of Human Jumonji Domain Containing 2E (JMJD2E); AID 2147, 2009; actives 1.6% (n = 230,000); Lysine-specific demethylase 4E (Homo sapiens), B2RXH2; Potency, µM (doses to about 57.1 µM), without a hit: at the top dose activity change, negative = inhibition, hits mostly inhibitors; JMJD2E catalytic domain, FDH-coupled NADH fluorescence (FDH is formaldehyde dehydrogenase);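 also: potency is read from the fitted curve at half-maximal effect; 0% = wells with enzyme and -100% = buffer wells without enzyme; nearly all actives have a fitted effect of over 50% in size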
# HPGD inh: qHTS Assay for Inhibitors of HPGD (15-Hydroxyprostaglandin Dehydrogenase) | Potency, µM, for inactives: top-dose activity change, negative = inhibition, actives largely listed as inhibitors | purified HPGD, NADH fluorescence kinetic, PGE2 substrate | actives 4.3% (n = 150,000) | AID 894, 2007 | 15-hydroxyprostaglandin dehydrogenase [NAD(+)] (Homo sapiens), P15428; also: potency is read from the fitted curve at half-maximal effect
#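 NADH formation kinetics: reaction with 30 uM PGE2 and 1 mM NAD+ (final), 20 nM enzyme, Tris-HCl pH 8 with Tween 20, after 15 min compound preincubation at room temperature. Fluorescence change, last versus first of five reads.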
# * = called active by the depositor; ? = inconclusive; . = not tested or not shown; [ ] = dose if it differs, or a comment. Unless noted, calls follow the shape of the dose curve; as a rule, active = well fitted inhibition curve with a large enough effect (not every such curve was filed as active); inconclusive = small, poorly fitted or top-dose-only effect, or another doubt; inactive = no such curve, though single readings can be large or run the other way. Unless noted, % is scaled to controls: 0 for no effect and ±100 for the full control effect.
SMILES,ALDH1A1 inh,PNC inhibitor,JMJD2E inh,HPGD inh
CC1CCCN(C(=O)COc2ccc(Nc3ccccc3)cc2)C1 (centres undefined),28µM*,.,-5%,.
COc1ccc(C(=O)C2CCCN(Cc3c[nH]c4ccccc34)C2)c(OC)c1 (centres undefined),-14%,.,-7%,.
Cc1ccsc1/C=N/n1c(-c2ccco2)n[nH]c1=S,14µM*,?,-13%,14µM*
CCN(CC)S(=O)(=O)c1ccc(N2CCOCC2)c(NC(=O)CCC2CCCCC2)c1,1.6µM*,-13,-9%,?
COc1cccc(CNC(=O)N[C@@H](C)C(=O)O)c1,.,.,7%,.
CCNc1ncc2nc(-c3cn(C)c4ccccc34)c(=O)n(-c3ccccc3)c2n1,12%,.,.,.
NC(=O)COC(=O)c1ccccc1Nc1ccc(SC(F)F)cc1,6%,65,?,11µM*
COC(=O)C/C(C)=N/Nc1ccc(S(=O)(=O)N2CCCC2)cc1[N+](=O)[O-],1%,12,-3%,-8%
CC(=O)NC1C(=O)N=C(SCC(=O)Nc2ccc(C(F)(F)F)cc2Cl)NC1=O (centres undefined),?,.,-4%,.
CCOC(=O)c1c(-c2ccccc2Cl)csc1NC(=O)c1cc(S(=O)(=O)N2CCOCC2)ccc1C,?,-11,?,?
C/C(N)=C(/C#N)C(=O)CSc1nc2scc(-c3ccccc3)c2c(=O)n1C,5.6µM*,.,-3%,.
CC(NC(=O)C1CCC1)c1ccc(Cl)cc1 (centres undefined),0%,35,5%,14µM*
CC(=O)NC(Cc1cccc(F)c1)C(=O)NC1CCN(C(=O)c2ccc(C)cc2)CC1 (centres undefined),14µM*,.,-14%,.
NC(=O)NC(=O)c1nccnc1C(=O)O,-6%,.,-18%,.
O=C(COC(=O)C1CSC2(c3ccc(F)cc3)CCC(=O)N12)NC(=O)NC1CCCC1 (centres undefined),?,.,2%,.
Cc1nn(CC(=O)Nc2ccc3c(c2)nc(CN2CCCC2)n3C)c(=O)c2ccccc12,-1%,-100*,?,-3%
CCCCn1c(O)c(N=NC(=O)c2ccncc2)c2cc(Br)ccc21,7.9µM*,?,13%,-2%
Clc1ccc(CSc2ccc(-c3ccco3)nn2)cc1,-5%,.,-6%,.
O=C(/C=C/c1ccc([N+](=O)[O-])s1)N1CCCCC1,28µM*,.,-3%,.
O=C(O)c1c(C(=O)O)c2ccccc2[nH]c1=O,-5%,.,?,-19%
Fc1cccc(F)c1-n1c(CN2CCCC2)csc1=S,22µM*,.,2%,.
O=S(=O)(Nc1ccc(Cc2ccncc2)cc1)c1ccc(Cl)c(Cl)c1,8%,2,7%,-5%
CC(=O)c1c(NCc2ccccc2)nc(=O)n(-c2ccccc2)c1C,14µM*,13,-4%,-21%
CN(C)CCCNc1ncnc2nc[nH]c12,0%[13.5 µM],.,.,-5%
COc1cccc(-c2cc(C(=O)N/N=C/c3ccccc3O)[nH]n2)c1,2%,.,.,-3%
SMILES,ALDH1A1 inh,PNC inhibitor,JMJD2E inh,HPGD inh
Nc1cc(N)nc(SCC(=O)N2CCCCC2)n1,-4%,35,2%,28µM*
CCCN(CCC)C(=O)CSc1nc2ccccc2c(=O)n1CC1COc2ccccc2O1 (centres undefined),11µM*,30,-3%,-13%
CSc1ccc(CN2CCN(C(C)C)C(CCO)C2)cc1 (centres undefined),0%,.,7%,.
Fc1ccc(NC(=S)NNc2ncc(C(F)(F)F)cc2Cl)c(F)c1,4.5µM*,.,-6%,.
O=C(c1cccc(COc2cccc3ccccc23)c1)N1CCCC1,-9%,132,1%,20µM*
COc1ccccc1NCC(=O)N/N=C/C=C/c1ccccc1,14µM*,42,?,-16%
COc1cccc(-c2cc(C(=O)Nc3nc4ccccc4s3)c3ccccc3n2)c1,?,-115*,?,?
COc1nccnc1NS(=O)(=O)c1ccc(NC(=O)c2cccc(C)c2)cc1,-14%,.,3%,.
Cc1c(=O)n(OCc2ccccc2)c2ccccc2[n+]1[O-],?,5,?,-12%
Cc1nnc(OC(C)C)c2nn(-c3ccccc3F)c(C)c12,2%,1,-1%,-3%
COc1ccc(C(=O)N2CCC[C@@]3(CCN(c4cccc(-c5ccccc5)c4)C3)C2)cc1,?,.,.,-24%
Cc1c(C(C)(C)C)c(C=S)n2ccccc12,22µM*,9,1%,-14%
C=CCNC(=O)O/N=C/c1csc([N+](=O)[O-])c1,?,.,-9%,.
COc1ccc(-c2nc3ccccc3c(=O)n2CCOc2ccc(C)cc2C)cc1,?,-12,5%,?
O=C1CC(c2ccco2)CC2=C1C=Nc1ccccc1N2 (centres undefined),2µM*,?,6%,-23%
Cc1cc2nc3ccc(=[N+](C)C)cc-3sc2cc1N,.,.,14µM*,.
CC(C)(C)NC(=S)NC(C)(C)C,.,.,3%,.
NNC(=O)[C@@H]1C[C@@H]1c1ccccc1,7%,4,25%,-4%
O=C(NC(=S)Nc1ccc(N2CCOCC2)c(Cl)c1)C(c1ccccc1)c1ccccc1,11µM*,?,1%,-18%
COc1ccccc1CN1CCCC2(CCN(C(=O)c3cccn3C)CC2)C1,8%,.,.,-10%
CC(NC(=O)CC(O)(C(F)(F)F)C(F)(F)F)c1ccccc1 (centres undefined),9%,-88*,-2%,-8%
CC(=O)[C@@H](C)CCO[C@@]1(C)OCC[C@@H]1C,9%[13.5 µM],.,.,-1%
CC(C)OC(=O)c1cc2c(OC[C@@H](O)CNC(C)(C)C)cccc2[nH]1,?,.,?,-26%
O=[N+]([O-])c1ccc2c(N=Nc3ccc4ccccc4c3O)c(O)cc(S(=O)(=O)O)c2c1,-11%[13.5 µM],.,.,2.8µM*
CCCCCC(=O)NNC(=S)NC(=O)c1cccc([N+](=O)[O-])c1,1.3µM*,14,-4%,10µM*
CN(C)S(=O)(=O)c1cccc(NC(=O)COC(=O)CNC(=O)c2cccc([N+](=O)[O-])c2)c1,.,.,-4%,.
OC1C2COC(O2)[C@H](O)C1O (some centres undefined),6%,.,9%,-13%
COCCNC(=O)CCCCCn1c(=S)[nH]c2ccccc2c1=O,3%,128,-3%,13µM*
CC(C)(C)Sc1ccccc1S(=O)(=O)C(C)(C)C,6%,.,3%,.
CCOc1ncccc1C(=O)Nc1ccc(Cl)c(S(=O)(=O)N2CCCC2)c1,4.5µM*,.,41%,.
